According to PubChem BioAssay:
The source made the active and inactive calls. Unless noted, no rule for the calls is given here.

Key:
[1] = compound effects on lung adenocarcinoma cell viability – A549, calcein-AM fluorescence, 48 h, basal, profiling panel (AID 1162); conditions: higher = more signal; also: test concentration not given here
[2] = compound effects on differentiated 3T3-L1 adipocyte viability – cell-based, 3T3-L1 adipocytes, calcein-AM fluorescence, 48 h, basal, profiling panel (AID 1163); conditions: 3T3-L1 adipocytes viability, higher = more signal; also: test concentration not given here
[3] = compound effects on hepatocellular carcinoma cell viability – HepG2, calcein-AM fluorescence, 48 h, basal, profiling panel (AID 1164); conditions: higher = more signal; also: test concentration not given here
[4] = compound effects on multiple myeloma cell viability – MM1S, calcein-AM fluorescence, 48 h, basal, profiling panel (AID 1165); conditions: higher = more signal; also: test concentration not given here
[5] = calcein-AM signal in unstimulated myeloma cells – cell-based, calcein-AM fluorescence, 48 h, PK04 Diversity Set, profiling panel (AID 1166); conditions: RPMI8226 myeloma viability, higher = more signal;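 also: cells grown under basal conditions without added stimulus; test concentration not given here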
[6] = JC-1 mitochondrial signal, unstimulated HepG2 cells – cell-based, JC-1 fluorescence, 24 h, 100 nL compound, profiling panel (AID 1167); conditions: HepG2 mitochondrial potential, higher = more signal; also: test concentration not given here
[7] = JC-1 mitochondrial signal, unstimulated adipocytes – cell-based, JC-1 fluorescence, 3T3-L1 adipocytes, 24 h, 100 nL compound, profiling panel (AID 1168); conditions: JC-1 mitochondrial fluorescence, higher = more signal, called active from +8 up or from −8 down; also: test concentration not given here
[8] = JC-1 mitochondrial signal, unstimulated myeloma cells – cell-based, JC-1 fluorescence, RPMI8226, 24 h, 100 nL compound, profiling panel (AID 1169); conditions: JC-1 mitochondrial potential fluorescence, higher = more signal; also: test concentration not given here
[9] = JC-1 mitochondrial signal, unstimulated MM1S myeloma – cell-based, JC-1 fluorescence, 24 h, 100 nL compound, profiling panel (AID 1170); conditions: MM1S mitochondrial potential, higher = more signal; also: test concentration not given here
[10] = resazurin metabolic signal in A549 cells – cell-based, resazurin fluorescence, 24 h, PK04 Diversity Set, profiling panel (AID 1171); conditions: A549 viability, higher = more signal, called active from +8 up or from −8 down; also: test concentration not given here
[11] = resazurin metabolic signal in HepG2 cells – cell-based, resazurin fluorescence, 24 h, PK04 Diversity Set, profiling panel (AID 1172); conditions: HepG2 viability, higher = more signal; also: test concentration not given here
[12] = budding yeast growth changes without added modifier – OD600, strain BY4716, 24 h, basal condition, primary screen (AID 1173); conditions: S. cerevisiae BY4716 growth, OD600, 24 h; higher = more signal, called active from +8 up or from −8 down
[13] = viability profiling in MM1S myeloma cells – cell-based, resazurin fluorescence, basal, 24 h, PK04 Diversity Set, profiling panel (AID 1174); conditions: higher = more signal, called active from +8 up or from −8 down; also: test concentration not given here
[14] = target: Dihydroorotate dehydrogenase (quinone), mitochondrial (Plasmodium falciparum (isolate 3D7)) (UniProt Q08210); experiment: inhibition of P. falciparum DHODH – biochemical, C-terminal His tag, absorbance 600 nm, primary screen (AID 1175); conditions: PfDHODH enzyme, DCIP absorbance 600 nm; higher = more signal, called active from +8 up or from −8 down;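 also: recombinant parasite enzyme with a five histidine tag at its C terminus; test concentration not given here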
Dihydroorotate dehydrogenase (quinone), mitochondrial (Plasmodium falciparum (isolate 3D7)), sequence (Q08210 whole entry, looked up): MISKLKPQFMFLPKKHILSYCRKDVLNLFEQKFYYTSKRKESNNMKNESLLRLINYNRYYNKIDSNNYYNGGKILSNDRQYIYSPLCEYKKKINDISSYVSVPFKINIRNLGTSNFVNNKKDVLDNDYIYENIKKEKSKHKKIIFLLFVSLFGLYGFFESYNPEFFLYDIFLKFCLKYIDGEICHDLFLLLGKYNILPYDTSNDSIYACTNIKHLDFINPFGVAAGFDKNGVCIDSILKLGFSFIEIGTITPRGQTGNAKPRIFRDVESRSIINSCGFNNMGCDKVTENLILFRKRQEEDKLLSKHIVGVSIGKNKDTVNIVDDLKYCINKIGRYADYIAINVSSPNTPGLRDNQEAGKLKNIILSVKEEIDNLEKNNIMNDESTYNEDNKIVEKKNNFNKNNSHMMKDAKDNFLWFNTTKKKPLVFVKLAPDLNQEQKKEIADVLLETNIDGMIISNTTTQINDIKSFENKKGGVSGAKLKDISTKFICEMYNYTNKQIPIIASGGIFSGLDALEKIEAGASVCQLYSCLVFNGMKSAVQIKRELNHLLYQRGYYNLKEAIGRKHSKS

[15] = inhibition of PAO1 biofilm formation – strain PAO1, LB-PBS medium, absorbance 600 nm, primary screen (AID 1176); also: test concentration not given here; conditions: P. aeruginosa PAO1 growth/biofilm, A600, 12 h; higher = more signal
[16] = growth modulation of vineyard yeast isolate – strain RM11-1a, OD600, basal, 24 h, primary screen (AID 1177);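 also: cultures grown under basal conditions with no added stressor; test concentration not given here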; conditions: S. cerevisiae RM11-1a growth, OD600, 24 h; higher = more signal, called active from +8 up or from −8 down
[17] = growth of efflux-deficient E. coli DRC39 – strain DRC39, OD650, 24 h, E. coli filamentation inducers, primary screen (AID 1178);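 also: growth measured as culture turbidity by optical density at 650 nm; test concentration not given here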; conditions: E. coli DRC39 acrAB, higher = more signal, called active from +8 up or from −8 down
[18] = growth of efflux-deficient E. coli DRC39 – strain DRC39, OD650, 48 h, E. coli filamentation inducers, primary screen (AID 1179);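 also: screen aims at cell division blockers that make cells filament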; conditions: E. coli DRC39 delta-acrAB growth, higher = more signal, called active from +8 up or from −8 down
[19] = viability profiling in RPMI8226 myeloma cells – cell-based, resazurin fluorescence, basal, 24 h, PK04 Diversity Set, profiling panel (AID 1180); conditions: higher = more signal;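 also: RPMI8826 multiple myeloma cell line at 5000 cells per well; test concentration not given here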
[20] = target: E3 ubiquitin-protein ligase XIAP (Homo sapiens) (UniProt P98170); experiment: small molecules binding XIAP protein – biophysical, small-molecule microarray, fluorescence 635 nm, primary screen (AID 1181); conditions: higher = more signal;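 also: score merges 667 nm emission and signal to noise over triplicate slides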
E3 ubiquitin-protein ligase XIAP (Homo sapiens), sequence (P98170 whole entry, looked up): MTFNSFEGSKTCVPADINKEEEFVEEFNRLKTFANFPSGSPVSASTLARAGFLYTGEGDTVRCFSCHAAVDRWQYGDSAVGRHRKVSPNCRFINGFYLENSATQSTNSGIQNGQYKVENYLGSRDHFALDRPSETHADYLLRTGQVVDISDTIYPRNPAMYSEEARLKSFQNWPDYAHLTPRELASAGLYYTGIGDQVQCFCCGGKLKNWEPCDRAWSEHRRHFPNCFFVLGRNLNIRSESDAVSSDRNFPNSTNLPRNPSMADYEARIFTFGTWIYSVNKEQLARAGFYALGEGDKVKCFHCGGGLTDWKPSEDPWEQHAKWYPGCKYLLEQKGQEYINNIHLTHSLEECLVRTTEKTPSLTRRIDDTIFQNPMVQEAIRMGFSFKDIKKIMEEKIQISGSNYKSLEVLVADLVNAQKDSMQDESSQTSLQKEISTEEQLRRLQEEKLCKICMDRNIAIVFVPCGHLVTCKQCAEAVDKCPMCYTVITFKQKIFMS

Compound	z-score [1]	z-score [2]	z-score [3]	z-score [4]	z-score [5]	z-score [6]	z-score [7]	z-score [8]	z-score [9]	z-score [10]	z-score [11]	z-score [12]	z-score [13]	composite z-score [14]	z-score [15]	z-score [16]	z-score [17]	z-score [18]	z-score [19]	composite z-score [20]
O=C1O[C@@H](c2ccccc2)[C@@H](c2ccccc2)N2[C@@H](c3ccc(O)cc3)[C@]3(C(=O)Nc4ccc(C#CC5(O)CCCCCC5)cc43)[C@@H](C(=O)NC[C@H](O)c3ccccc3)[C@H]12	-0.0476	0.264	-0.181	-2.14	-1.31	-2.14	-1.16 (inactive)	-0.66	-0.279	0.119 (inactive)	0.677	-0.263 (inactive)	-0.418 (inactive)	0.409 (inactive)	0.348 (inactive)	0.417 (inactive)	-0.839 (inactive)	-0.938 (inactive)	-0.809	-0.312
COC(=O)CCCCCCC(=O)Nc1ccc(NC(=O)CCCC[P+](c2ccccc2)(c2ccccc2)c2ccccc2)cc1	-0.0008	-0.297	0.67	0.134	-0.268	1.58	1.03 (inactive)	-0.176	-1.46	1.1 (inactive)	1.45	-1.95 (inactive)	0.687 (inactive)	-1.77 (inactive)	-1.01 (inactive)	1.68 (inactive)	-17.1 (active)	-5.78 (inactive)	0.347	-0.127
O=C1C2C=CC(C(O)c3ccc(F)cc3)N(n3cnnc3)C2C(=O)N1Cc1ccccc1 (stereo not given)	-0.184	0.799	-1	-0.0875	-1.08	-0.518	-0.633 (inactive)	-0.0973	0.0911	-1.29 (inactive)	-1.05	0.885 (inactive)	-0.794 (inactive)	-0.188 (inactive)	-0.128 (inactive)	-0.592 (inactive)	-0.352 (inactive)	-0.434 (inactive)	-1.47	-0.145
C=C[C@@H](OC)[C@H](OC(=O)Nc1ccc(SC)cc1)c1ccc(O)c(F)c1	-0.247	-0.19	-0.419	-1.4	-0.515	-2.52	1.47 (inactive)	-0.362	-0.317	-0.637 (inactive)	-0.626	-2.65 (inactive)	-0.807 (inactive)	0.592 (inactive)	1.22 (inactive)	1.95 (inactive)	-0.881 (inactive)	-1.19 (inactive)	-0.649	-0.117
C=CCC(OC(C)=O)[C@@H]1[C@@H](N(Cc2cccc3ccccc23)C(=O)c2cccc3ccccc23)c2cc(OCCCO)ccc2N1C(=O)c1ccc(-c2ccccc2)cc1 (stereo not given in full)	-0.545	0.511	0.571	0.425	0.0712	1.61	-0.632 (inactive)	0.72	-0.177	-0.227 (inactive)	-0.333	0.134 (inactive)	-1 (inactive)	0.136 (inactive)	-0.309 (inactive)	-0.56 (inactive)	0.161 (inactive)	-0.123 (inactive)	-0.569	-0.232
